According to PMC7862700, “An all-to-all approach to the identification of sequence-specific readers for epigenetic DNA modifications on cytosine”:

Experiments:
Experiment in all cases: DAPPL (digital affinity profiling via proximity ligation, sequencing); 10 mM Tris-HCl pH 7.5, 50 mM NaCl, 1 mM DTT, 4% glycerol, room temperature, 30 min; GST-TFs on glutathione beads, 16-mer random dsDNA library, 0.1% formaldehyde crosslink after washing; high values mean tight binding
[1] = molecular target: T1, FLI1 (Homo sapiens, UniProt Q01543 1-452); conditions: protein: recombinant; tags: N-terminal GST; dsDNA, one strand shown
T1 sequence: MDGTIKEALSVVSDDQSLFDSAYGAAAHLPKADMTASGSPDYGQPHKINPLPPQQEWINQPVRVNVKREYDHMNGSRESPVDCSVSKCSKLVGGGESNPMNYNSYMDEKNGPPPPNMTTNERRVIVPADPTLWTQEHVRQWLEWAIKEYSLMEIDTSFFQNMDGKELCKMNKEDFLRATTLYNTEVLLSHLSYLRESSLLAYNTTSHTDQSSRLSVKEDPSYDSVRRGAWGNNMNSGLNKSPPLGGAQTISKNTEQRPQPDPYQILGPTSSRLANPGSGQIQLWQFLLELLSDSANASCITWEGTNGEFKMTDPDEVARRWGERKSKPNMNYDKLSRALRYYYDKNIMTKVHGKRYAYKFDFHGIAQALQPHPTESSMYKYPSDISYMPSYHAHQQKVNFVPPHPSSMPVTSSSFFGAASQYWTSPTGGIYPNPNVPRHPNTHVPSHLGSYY
Method in brief: (§1)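 Pools of DNA-barcoded human transcription factors, expressed in yeast as GST fusions on glutathione beads and combined with a tag-only sample, were incubated with 200 nmole of a 16-mer random double-stranded DNA library. Incubation took 30 min at room temperature in Tris/NaCl/DTT/glycerol buffer and was followed by washing, 0.1% formaldehyde crosslinking, proximity ligation (BsaI/T4 ligase, 1 h, 37 °C), PCR amplification and sequencing on an Illumina NextSeq500. Binding signal is the ratio of a hexamer's read frequency for a factor to its frequency for the tag-only sample.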

[2] = molecular target: T2, ELK1 (Homo sapiens, UniProt P19419 1-428); conditions: protein: recombinant; tags: N-terminal GST; dsDNA, one strand shown
T2 sequence: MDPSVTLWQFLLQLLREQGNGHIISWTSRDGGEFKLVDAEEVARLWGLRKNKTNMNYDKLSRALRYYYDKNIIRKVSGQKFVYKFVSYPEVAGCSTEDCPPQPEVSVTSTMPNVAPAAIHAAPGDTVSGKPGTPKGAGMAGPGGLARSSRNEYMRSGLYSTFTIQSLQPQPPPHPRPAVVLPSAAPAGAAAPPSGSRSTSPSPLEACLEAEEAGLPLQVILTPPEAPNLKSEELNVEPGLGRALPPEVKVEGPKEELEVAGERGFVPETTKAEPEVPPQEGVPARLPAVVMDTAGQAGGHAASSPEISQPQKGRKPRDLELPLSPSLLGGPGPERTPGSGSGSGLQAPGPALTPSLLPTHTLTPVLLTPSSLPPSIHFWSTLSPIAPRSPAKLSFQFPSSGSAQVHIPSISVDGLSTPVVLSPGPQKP
Method in brief: as §1

[3] = molecular target: T3, GABPA (Homo sapiens, UniProt Q06546 1-454); conditions: protein: recombinant; tags: N-terminal GST; dsDNA, one strand shown
T3 sequence: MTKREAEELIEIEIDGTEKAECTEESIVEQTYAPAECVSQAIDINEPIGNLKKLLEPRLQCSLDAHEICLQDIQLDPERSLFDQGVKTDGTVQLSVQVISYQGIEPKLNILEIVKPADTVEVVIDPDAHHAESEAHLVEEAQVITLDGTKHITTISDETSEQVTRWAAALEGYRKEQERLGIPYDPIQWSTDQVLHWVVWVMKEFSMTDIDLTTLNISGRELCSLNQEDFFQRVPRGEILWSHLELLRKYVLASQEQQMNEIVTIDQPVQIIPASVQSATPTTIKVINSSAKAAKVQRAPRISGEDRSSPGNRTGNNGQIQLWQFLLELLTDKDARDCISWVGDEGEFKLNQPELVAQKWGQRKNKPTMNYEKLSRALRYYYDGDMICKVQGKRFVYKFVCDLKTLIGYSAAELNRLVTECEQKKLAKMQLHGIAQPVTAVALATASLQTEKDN
Method in brief: as §1

[4] = molecular target: T4, ERG (Homo sapiens, UniProt P11308 1-479); conditions: protein: recombinant; tags: N-terminal GST; dsDNA, one strand shown
T4 sequence: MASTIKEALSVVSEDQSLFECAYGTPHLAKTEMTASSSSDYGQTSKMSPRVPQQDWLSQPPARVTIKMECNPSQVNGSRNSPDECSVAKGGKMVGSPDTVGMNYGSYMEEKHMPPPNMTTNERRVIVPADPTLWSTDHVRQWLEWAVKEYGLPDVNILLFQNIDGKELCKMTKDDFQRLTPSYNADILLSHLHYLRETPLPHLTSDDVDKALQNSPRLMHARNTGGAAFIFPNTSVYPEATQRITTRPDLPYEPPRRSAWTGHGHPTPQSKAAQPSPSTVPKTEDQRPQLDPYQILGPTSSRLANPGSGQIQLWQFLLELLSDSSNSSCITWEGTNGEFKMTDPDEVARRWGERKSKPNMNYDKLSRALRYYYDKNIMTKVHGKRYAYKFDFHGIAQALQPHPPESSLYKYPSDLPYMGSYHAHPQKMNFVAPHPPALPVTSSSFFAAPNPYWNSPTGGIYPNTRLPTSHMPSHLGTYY
Method in brief: as §1

[5] = molecular target: ELF1 (Homo sapiens, UniProt P32519 1-619); conditions: protein: recombinant; tags: N-terminal GST; dsDNA, one strand shown
Chain of ELF1 (P32519 whole entry): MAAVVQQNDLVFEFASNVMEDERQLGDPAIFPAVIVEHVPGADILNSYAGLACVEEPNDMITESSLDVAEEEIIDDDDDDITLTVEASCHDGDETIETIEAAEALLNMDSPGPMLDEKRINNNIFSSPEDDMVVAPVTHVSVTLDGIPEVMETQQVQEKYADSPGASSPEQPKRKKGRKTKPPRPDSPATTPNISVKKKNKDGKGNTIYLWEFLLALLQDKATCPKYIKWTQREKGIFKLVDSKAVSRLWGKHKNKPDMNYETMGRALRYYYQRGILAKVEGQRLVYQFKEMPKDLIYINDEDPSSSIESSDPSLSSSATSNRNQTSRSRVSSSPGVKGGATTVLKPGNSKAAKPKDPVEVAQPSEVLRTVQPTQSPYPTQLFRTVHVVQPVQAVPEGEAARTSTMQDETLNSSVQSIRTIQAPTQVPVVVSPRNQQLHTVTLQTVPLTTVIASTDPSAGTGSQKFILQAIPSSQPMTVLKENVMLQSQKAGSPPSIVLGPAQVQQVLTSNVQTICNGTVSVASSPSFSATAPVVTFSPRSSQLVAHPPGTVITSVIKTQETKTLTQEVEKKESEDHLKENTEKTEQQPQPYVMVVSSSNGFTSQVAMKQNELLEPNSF
Method in brief: as §1

[6] = molecular target: T5, EHF (Homo sapiens, UniProt Q9NZC4 1-300); conditions: protein: recombinant; tags: N-terminal GST; dsDNA, one strand shown
T5 sequence: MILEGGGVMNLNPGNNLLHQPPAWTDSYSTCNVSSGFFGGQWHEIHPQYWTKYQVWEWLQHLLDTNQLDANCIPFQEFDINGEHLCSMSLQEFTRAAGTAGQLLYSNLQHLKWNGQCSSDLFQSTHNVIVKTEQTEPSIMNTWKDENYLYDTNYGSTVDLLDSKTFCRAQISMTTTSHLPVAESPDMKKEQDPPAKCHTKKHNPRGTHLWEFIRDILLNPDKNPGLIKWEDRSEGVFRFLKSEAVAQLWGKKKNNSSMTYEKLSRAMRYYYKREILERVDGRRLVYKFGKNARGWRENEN
Method in brief: as §1

[7] = molecular target: SPI1 (Homo sapiens, UniProt P17947 1-270); conditions: protein: recombinant; tags: N-terminal GST; dsDNA, one strand shown
Method in brief: as §1

[8] = molecular target: SPIB (Homo sapiens, UniProt Q01892 1-262); conditions: protein: recombinant; tags: N-terminal GST; dsDNA, one strand shown
Chain of SPIB (Q01892 whole entry): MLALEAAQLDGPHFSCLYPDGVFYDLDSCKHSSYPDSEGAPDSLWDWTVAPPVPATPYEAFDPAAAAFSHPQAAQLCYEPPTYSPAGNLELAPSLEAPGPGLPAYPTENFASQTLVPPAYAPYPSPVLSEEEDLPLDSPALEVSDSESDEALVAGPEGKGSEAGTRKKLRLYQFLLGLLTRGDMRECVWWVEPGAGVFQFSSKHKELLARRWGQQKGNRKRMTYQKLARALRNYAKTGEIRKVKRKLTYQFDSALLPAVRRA
Method in brief: as §1

[9] = molecular target: T6, ELK3 (Homo sapiens, UniProt P41970 1-407); conditions: protein: recombinant; tags: N-terminal GST; dsDNA, one strand shown
T6 sequence: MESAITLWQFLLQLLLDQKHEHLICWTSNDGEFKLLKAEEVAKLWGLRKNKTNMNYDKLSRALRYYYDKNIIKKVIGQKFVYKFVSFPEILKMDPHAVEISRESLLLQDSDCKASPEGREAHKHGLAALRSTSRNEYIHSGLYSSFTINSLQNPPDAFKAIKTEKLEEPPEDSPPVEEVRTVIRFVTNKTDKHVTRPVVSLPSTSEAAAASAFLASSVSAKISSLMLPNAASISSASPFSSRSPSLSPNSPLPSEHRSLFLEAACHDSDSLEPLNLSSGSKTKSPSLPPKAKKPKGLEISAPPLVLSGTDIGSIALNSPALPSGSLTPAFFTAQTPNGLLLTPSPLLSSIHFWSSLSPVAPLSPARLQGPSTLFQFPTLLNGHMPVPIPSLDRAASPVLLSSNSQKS
Method in brief: as §1

[10] = molecular target: T7, FEV (Homo sapiens, UniProt Q99581 1-238); conditions: protein: recombinant; tags: N-terminal GST; dsDNA, one strand shown
T7 sequence: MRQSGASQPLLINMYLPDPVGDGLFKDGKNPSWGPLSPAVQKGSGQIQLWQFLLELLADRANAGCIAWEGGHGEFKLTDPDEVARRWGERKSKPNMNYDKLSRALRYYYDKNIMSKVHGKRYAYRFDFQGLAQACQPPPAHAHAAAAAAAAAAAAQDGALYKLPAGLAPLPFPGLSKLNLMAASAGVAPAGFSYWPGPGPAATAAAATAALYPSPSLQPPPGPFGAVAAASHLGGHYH
Method in brief: as §1

[11] = molecular target: ETV5 (Homo sapiens, UniProt P41161 1-510); conditions: protein: recombinant; tags: N-terminal GST; dsDNA, one strand shown
Chain of ETV5 (P41161 whole entry): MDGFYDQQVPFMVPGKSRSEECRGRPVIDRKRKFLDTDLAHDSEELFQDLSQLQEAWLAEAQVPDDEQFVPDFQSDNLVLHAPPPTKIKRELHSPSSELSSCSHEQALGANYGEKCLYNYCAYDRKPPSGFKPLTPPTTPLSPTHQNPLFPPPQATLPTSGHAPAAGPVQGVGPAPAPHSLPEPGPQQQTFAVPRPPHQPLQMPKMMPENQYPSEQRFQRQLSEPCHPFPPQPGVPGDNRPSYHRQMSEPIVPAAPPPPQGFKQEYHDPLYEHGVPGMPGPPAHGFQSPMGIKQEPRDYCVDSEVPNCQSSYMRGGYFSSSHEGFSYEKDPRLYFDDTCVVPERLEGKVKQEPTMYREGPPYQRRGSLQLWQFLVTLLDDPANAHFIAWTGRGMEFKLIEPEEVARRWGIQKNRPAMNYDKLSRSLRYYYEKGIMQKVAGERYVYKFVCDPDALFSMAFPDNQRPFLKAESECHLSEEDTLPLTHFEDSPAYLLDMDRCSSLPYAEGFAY
Method in brief: as §1

[12] = molecular target: HSF1 (Homo sapiens, UniProt Q00613 1-529); conditions: protein: recombinant; tags: N-terminal GST; chain copies: 3; dsDNA, one strand shown
Chain of HSF1 (Q00613 whole entry): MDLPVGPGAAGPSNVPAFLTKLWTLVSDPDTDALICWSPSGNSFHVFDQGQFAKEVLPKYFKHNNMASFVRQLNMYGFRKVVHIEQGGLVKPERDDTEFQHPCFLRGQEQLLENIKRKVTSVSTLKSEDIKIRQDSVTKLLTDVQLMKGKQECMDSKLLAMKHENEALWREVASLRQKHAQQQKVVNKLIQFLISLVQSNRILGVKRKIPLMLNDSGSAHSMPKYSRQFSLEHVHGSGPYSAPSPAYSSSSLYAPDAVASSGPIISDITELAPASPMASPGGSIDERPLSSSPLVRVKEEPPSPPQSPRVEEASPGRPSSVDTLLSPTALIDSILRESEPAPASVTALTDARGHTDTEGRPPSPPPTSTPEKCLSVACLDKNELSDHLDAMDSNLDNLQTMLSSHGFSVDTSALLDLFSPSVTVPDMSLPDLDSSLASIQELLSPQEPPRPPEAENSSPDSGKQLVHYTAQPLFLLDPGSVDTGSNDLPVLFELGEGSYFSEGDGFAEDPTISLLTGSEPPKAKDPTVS
Method in brief: as §1

[13] = molecular target: T8, SPIC (Homo sapiens, UniProt Q8N5J4 1-248); conditions: protein: recombinant; tags: N-terminal GST; dsDNA, one strand shown
T8 sequence: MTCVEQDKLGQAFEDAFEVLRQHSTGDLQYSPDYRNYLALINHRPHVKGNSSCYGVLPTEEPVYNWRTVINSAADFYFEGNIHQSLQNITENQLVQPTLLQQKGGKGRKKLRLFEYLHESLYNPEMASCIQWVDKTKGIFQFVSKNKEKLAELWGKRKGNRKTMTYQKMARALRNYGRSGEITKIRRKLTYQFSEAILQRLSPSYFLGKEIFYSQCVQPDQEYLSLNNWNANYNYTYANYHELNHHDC
Method in brief: as §1

[14] = molecular target: ELF4 (Homo sapiens, UniProt Q99607 1-663); conditions: protein: recombinant; tags: N-terminal GST; dsDNA, one strand shown
Chain of ELF4 (Q99607 whole entry): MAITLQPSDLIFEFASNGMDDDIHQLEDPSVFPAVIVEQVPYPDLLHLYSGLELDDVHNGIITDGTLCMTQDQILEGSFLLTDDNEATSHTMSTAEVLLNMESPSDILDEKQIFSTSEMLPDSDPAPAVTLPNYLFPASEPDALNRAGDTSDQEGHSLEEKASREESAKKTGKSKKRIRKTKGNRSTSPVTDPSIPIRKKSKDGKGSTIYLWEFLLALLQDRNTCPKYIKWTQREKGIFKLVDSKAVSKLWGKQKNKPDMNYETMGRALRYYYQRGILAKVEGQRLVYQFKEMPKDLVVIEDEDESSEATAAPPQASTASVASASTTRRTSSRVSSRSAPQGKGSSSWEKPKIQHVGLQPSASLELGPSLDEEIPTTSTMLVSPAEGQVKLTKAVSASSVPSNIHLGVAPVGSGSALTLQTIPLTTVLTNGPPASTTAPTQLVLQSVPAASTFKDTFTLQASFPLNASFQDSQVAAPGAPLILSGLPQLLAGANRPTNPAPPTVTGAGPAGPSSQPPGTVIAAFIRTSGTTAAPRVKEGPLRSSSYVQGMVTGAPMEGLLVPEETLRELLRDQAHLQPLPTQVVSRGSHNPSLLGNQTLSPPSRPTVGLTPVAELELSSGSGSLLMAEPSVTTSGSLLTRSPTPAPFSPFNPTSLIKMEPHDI
Method in brief: as §1

[15] = molecular target: T9, ELK4 (Homo sapiens, UniProt P28324-2 1-405); conditions: protein: recombinant; tags: N-terminal GST; dsDNA, one strand shown
T9 sequence: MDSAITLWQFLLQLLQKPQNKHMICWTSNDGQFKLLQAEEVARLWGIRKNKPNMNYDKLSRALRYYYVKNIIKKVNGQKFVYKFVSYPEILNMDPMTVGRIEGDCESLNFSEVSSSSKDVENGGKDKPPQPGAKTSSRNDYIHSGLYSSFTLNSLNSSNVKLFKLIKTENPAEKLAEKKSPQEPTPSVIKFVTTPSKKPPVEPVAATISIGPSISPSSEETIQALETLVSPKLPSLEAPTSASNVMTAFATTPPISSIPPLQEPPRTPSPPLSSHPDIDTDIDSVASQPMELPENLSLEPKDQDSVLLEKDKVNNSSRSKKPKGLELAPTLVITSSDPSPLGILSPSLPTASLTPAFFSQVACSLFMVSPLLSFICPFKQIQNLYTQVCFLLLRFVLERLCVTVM
Method in brief: as §1

[16] = molecular target: T10, ETV2 (Homo sapiens, UniProt O00321 1-342); conditions: protein: recombinant; tags: N-terminal GST; dsDNA, one strand shown
T10 sequence: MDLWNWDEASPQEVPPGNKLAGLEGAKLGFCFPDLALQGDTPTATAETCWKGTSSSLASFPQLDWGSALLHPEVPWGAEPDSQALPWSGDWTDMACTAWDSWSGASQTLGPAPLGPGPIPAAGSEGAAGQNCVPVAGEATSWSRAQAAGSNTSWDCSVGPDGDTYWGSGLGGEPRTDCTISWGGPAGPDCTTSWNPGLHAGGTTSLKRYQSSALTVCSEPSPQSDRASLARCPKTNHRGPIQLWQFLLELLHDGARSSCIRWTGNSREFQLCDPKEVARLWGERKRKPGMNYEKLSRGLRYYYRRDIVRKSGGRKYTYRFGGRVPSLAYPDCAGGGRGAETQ
Method in brief: as §1

[17] = molecular target: T11, ELF3 (Homo sapiens, UniProt P78545 1-371); conditions: protein: recombinant; tags: N-terminal GST; dsDNA, one strand shown
T11 sequence: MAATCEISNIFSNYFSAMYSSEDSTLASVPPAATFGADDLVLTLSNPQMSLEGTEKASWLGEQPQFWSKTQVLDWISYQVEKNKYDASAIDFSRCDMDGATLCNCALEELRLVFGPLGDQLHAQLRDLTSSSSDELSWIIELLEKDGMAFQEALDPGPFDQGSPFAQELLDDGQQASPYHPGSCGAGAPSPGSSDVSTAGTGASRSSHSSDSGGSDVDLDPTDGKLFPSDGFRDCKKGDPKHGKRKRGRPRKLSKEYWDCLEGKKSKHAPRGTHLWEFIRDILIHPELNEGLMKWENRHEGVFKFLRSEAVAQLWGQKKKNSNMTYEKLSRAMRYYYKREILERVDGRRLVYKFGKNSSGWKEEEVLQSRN
Method in brief: as §1

[18] = molecular target: CRX (Homo sapiens, UniProt O43186 1-299); conditions: protein: recombinant; tags: N-terminal GST; dsDNA, one strand shown
Chain of CRX (O43186 whole entry): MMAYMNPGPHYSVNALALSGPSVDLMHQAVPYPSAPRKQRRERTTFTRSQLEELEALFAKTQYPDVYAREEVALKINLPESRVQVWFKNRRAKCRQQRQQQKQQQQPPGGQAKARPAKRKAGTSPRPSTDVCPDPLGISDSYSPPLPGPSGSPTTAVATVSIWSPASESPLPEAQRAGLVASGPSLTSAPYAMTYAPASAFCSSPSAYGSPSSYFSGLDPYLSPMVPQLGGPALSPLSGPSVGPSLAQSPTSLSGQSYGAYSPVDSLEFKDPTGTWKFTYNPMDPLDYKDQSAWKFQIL
Method in brief: as §1

[19] = molecular target: ETV1 (Homo sapiens, UniProt P50549 1-477); conditions: protein: recombinant; tags: N-terminal GST; dsDNA, one strand shown
Chain of ETV1 (P50549 whole entry): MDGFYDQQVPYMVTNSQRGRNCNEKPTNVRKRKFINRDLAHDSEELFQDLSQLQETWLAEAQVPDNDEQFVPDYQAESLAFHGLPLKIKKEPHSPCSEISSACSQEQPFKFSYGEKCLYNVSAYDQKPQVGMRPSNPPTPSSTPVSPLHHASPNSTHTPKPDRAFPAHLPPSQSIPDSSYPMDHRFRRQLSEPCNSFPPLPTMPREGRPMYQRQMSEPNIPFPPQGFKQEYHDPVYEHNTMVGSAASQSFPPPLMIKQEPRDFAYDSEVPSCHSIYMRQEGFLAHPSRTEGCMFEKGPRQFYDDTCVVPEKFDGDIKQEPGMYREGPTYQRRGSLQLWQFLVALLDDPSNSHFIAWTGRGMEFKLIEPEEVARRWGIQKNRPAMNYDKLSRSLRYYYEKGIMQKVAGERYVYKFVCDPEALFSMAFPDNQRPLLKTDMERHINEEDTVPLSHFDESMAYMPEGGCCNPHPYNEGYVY
Method in brief: as §1

For ACCTTT, the binding signal [1] was 1.52 fold enrichment (6-mer frequency, TF over GST control), the binding signal [2] was 1.33 fold enrichment (6-mer frequency, TF over GST control) and the binding signal [3] was 1.47 fold enrichment (6-mer frequency, TF over GST control). The binding signal [4] was 1.38 fold enrichment (6-mer frequency, TF over GST control), the binding signal [5] was 1.47 fold enrichment (6-mer frequency, TF over GST control) and the binding signal [6] was 1.38 fold enrichment (6-mer frequency, TF over GST control). The binding signal [7] was 1.49 fold enrichment (6-mer frequency, TF over GST control), the binding signal [8] was 1.45 fold enrichment (6-mer frequency, TF over GST control) and the binding signal [9] was 1.35 fold enrichment (6-mer frequency, TF over GST control). For the same sequence, the binding signal [10] was 1.45 fold enrichment (6-mer frequency, TF over GST control), the binding signal [11] was 1.36 fold enrichment (6-mer frequency, TF over GST control) and the binding signal [12] was 1.36 fold enrichment (6-mer frequency, TF over GST control). The binding signal [13] was 1.58 fold enrichment (6-mer frequency, TF over GST control), the binding signal [14] was 1.42 fold enrichment (6-mer frequency, TF over GST control) and the binding signal [15] was 1.49 fold enrichment (6-mer frequency, TF over GST control). The binding signal [16] was 1.31 fold enrichment (6-mer frequency, TF over GST control), the binding signal [17] was 1.32 fold enrichment (6-mer frequency, TF over GST control) and the binding signal [18] was 1.3 fold enrichment (6-mer frequency, TF over GST control). The binding signal [19] was 1.43 fold enrichment (6-mer frequency, TF over GST control).
